PP1 counter: PP1-alpha phosphatase inhibitors, primary screen, counter-screen for PP5 inhibitor project, biochemical, fluorescence, OMFP substrate, single point | Serine/threonine-protein phosphatase PP1-alpha catalytic subunit (Homo sapiens), P62136 | purified PP1alpha | inhibition, % at 6.7 µM | hit rate 0.9% among 320,000 | AID 2235, 2010;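 active means inhibition above the mean inhibition of all tested compounds plus 3 SD, computed separately for each screening campaign, cut at about 15% in these data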
Granule exo inh: LAMP-1 surface exposure blockers, TALL-104 cells – cell-based, flow cytometry, MLPCN library, primary screen. TALL-104 LAMP-1 surface exposure; cells stimulated with thapsigargin and PMA. hit rate 0.66% among 360,000. inhibition, % at 10 µM;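 active means inhibition above about 55%, limit read from the data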
GRK2 inh: compounds blocking aptamer binding on GRK2 – biochemical, human GRK2, bead flow cytometry, HTS, primary screen. FAM-aptamer displacement from GRK2. Beta-adrenergic receptor kinase 1 (Homo sapiens), P25098. inhibition of aptamer binding, % at 10 µM. AID 488847, 2010. hit rate 0.59% among 330,000;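 active means inhibition of aptamer binding above 40%, roughly 3 SD of noise, on plates passing a quality check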;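 further: median bead fluorescence of bound FAM aptamer so fluorescent compounds give negative values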
Target sequence (P25098 whole entry, looked up): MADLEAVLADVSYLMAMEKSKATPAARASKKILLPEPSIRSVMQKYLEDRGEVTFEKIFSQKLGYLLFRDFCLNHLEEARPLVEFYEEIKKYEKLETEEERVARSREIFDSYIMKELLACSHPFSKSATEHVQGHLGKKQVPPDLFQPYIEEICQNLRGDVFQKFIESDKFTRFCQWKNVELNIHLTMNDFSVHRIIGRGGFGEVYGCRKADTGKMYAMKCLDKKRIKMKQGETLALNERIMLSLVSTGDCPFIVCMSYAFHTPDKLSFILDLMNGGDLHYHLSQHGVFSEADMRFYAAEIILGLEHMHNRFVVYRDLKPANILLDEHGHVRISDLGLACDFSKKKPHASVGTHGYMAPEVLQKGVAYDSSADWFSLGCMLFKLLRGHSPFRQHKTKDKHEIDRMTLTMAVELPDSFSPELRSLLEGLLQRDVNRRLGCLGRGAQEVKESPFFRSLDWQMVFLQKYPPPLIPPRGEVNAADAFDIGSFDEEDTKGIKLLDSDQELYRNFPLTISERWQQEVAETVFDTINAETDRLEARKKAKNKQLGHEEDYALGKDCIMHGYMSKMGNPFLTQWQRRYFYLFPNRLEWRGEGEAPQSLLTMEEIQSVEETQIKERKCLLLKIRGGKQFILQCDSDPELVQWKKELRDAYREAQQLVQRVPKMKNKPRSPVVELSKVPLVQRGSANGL
Beta2AR agonist: beta2AR agonists driving receptor internalization, primary screen, cell-based, FAP fluorogen, flow cytometry; Beta-2 adrenergic receptor (Homo sapiens), P07550; Am2.2-beta2AR cells; response, % (no concentration beside the values); hit rate 0.43% among 340,000;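 active means response above a set limit, near 3 SD of response in nonfluorescent compounds, cut at about 42% in these data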
NadD inh: inhibitors of S. aureus NadD, primary screen, biochemical, colorimetric, uHTS. Nicotinate-nucleotide adenylyltransferase NadD (Staphylococcus aureus N315). purified NadD enzyme, colorimetric absorbance read-out. inhibition, % at 20 µM. hit rate 0.78% among 360,000. AID 602399, 2012; in the data active means inhibition above about 26%
Numbers stand for hits; - = inactive; . = no result shown. The list is not random: actives were taken first. Their share in the collection is about 2.9%.

SMILES | PP1 counter | Granule exo inh | GRK2 inh | Beta2AR agonist | NadD inh
Cc1cccc(N(C(=O)c2csnn2)C(C(=O)NC(C)(C)C)c2cccs2)c1 (configuration not stated) | - | - | - | - | -
COc1cccc(C2C(C(=O)c3ccc(C)o3)=C(O)C(=O)N2c2cc(C)on2)c1 (configuration not stated) | - | - | - | - | -
O=C(O)c1ccc(Br)cn1 | - | - | - | - | -
COc1cc(/C=C2/C(=O)ON=C2c2ccccc2)ccc1O | - | - | - | 42 | -
CC1OC2CC(=O)OC2C2=C1C(=O)c1c(O)cccc1C2=O (configuration not stated) | . | 86 | . | . | -
C=Cc1ccc(C2=CC(=O)C[C@H](c3ccc(OC)cc3)C2)cc1 | - | - | - | - | -
Cc1ccc(NC(=O)c2noc3c2CCCCC3)cc1 | - | - | - | - | -
O=C1C(F)=CC(COC(c2ccccc2)(c2ccccc2)c2ccccc2)OC1n1cc(F)c(=O)[nH]c1=O (configuration not stated) | . | - | . | 87 | 51
CC1(C)CC(=O)C2=C(C1)N(CC1CCCO1)C(=O)C2(O)C(F)(F)F (configuration not stated) | - | 80.2 | - | - | -
CC(=O)Nc1ccc(C(=O)COC(=O)c2cccs2)c(F)c1 | - | - | - | - | -
O=C(O)c1cc(O)c2c(c1)[C@@H]([C@H]1c3cc(C(=O)O)cc(O)c3C(=O)c3c(O[C@@H]4O[C@H](CO)[C@@H](O)[C@H](O)[C@H]4O)cccc31)c1cccc(O[C@@H]3O[C@H](CO)[C@@H](O)[C@H](O)[C@H]3O)c1C2=O | . | . | 100 | . | .
O=C(CCc1nnc2n(Cc3ccc(F)cc3)c(=O)c3ccccc3n12)N1CCN(c2ccccn2)CC1 | - | - | - | - | -
COC(=O)c1ccc(-n2c(C)cc(-c3csc(NC(=O)c4ccc(S(=O)(=O)N(C)C)cc4)n3)c2C)cc1 | - | - | - | - | -
CC1=NOC(=O)/C1=C\c1ccc(-c2cccc(Cl)c2)o1 | - | 100.2 | - | 101.2 | -
Cc1nn(-c2ccccc2)c(C)c1/C=N/NC(=O)CSc1nnc(SCc2cccc3ccccc23)s1 | 16.1 | - | - | - | -
Cc1sc(C(C2C(=O)CC(C)(C)CC2=O)C2C(=O)CC(C)(C)CC2=O)cc1[N+](=O)[O-] | - | 73.0 | - | - | -
Cc1ccc(C)c(OCC(=O)Nc2nonc2NC(=O)COc2cc(C)ccc2C)c1 | 16.6 | - | - | - | -
CN(CC(=O)Nc1ccc(N2CCOCC2)cc1)CC(=O)Nc1ccc(Cl)cc1[N+](=O)[O-] | - | - | - | - | -
Cc1ccc(-c2csc(NC(=O)c3cc([N+](=O)[O-])ccc3N3CCOCC3)n2)cc1 | - | - | - | - | -
CC(c1nc2ccccc2[nH]1)N(C(=O)Cc1csc2ccccc12)c1cccnc1 (configuration not stated) | . | - | . | . | -
Cc1cc(C)c2c(CCl)cc(=O)oc2c1 | - | - | - | 44 | -
Cc1cc(-c2csc(NC(=O)c3cccc(S(=O)(=O)N(C)C)c3)n2)c(C)n1-c1ccccc1 | - | - | - | - | 49
COC(=O)c1ccccc1NC(=O)c1cnn2cccnc12 | - | - | - | - | -
CCCNC(=O)Cn1cnc2sc(C(=O)Nc3cc(OC)c(OC)c(OC)c3)c(C)c2c1=O | - | - | - | - | -
CCCSC1=C(C#N)C(c2cccs2)CC(=O)N1 (configuration not stated) | - | 89.7 | - | - | -
SMILES | PP1 counter | Granule exo inh | GRK2 inh | Beta2AR agonist | NadD inh
CC(C)CCN1CCNC(=O)C1CC(=O)N(C)CCCN1CCOCC1 (configuration not stated) | - | - | - | - | -
Cc1cc(=O)cc(C)n1-c1ccccc1N | - | - | - | 45 | -
Cc1ccc(C)c(NC(=S)NNc2ccc(F)cc2F)c1 | - | 84 | - | - | -
O=C1S/C(=C\c2ccc(N3CCOCC3)o2)C(=O)N1Cc1ccc(F)cc1 | - | - | - | - | -
Nc1[nH]n2c(=O)cc(-c3ccccc3)nc2c1N=Nc1ccc(S(N)(=O)=O)cc1 | 16 | - | - | - | -
CCN(CC)C(=O)[C@H]1C[C@H](CC(=O)NC(C)(C)C)C(=O)N2CCc3c([nH]c4cc(CCC(=O)N(C)C)ccc34)[C@]12C | . | - | 50 | - | -
Cc1cc(N=Nc2ccc(C)c(N=Nc3cc(C)c(N)cc3N)c2)c(N)cc1N | - | - | - | - | 30
CCN(CC)c1nc2c(c(=O)n(C)c(=O)n2C)n1CCCc1ccccc1 | - | - | - | - | -
Cc1ccc(C(=O)Nc2ncn[nH]2)cc1 | - | - | - | - | -
Cc1c(N2C(=O)/C(=C\c3ccc(N(C)C)cc3)N(C)C2=S)c(=O)n(-c2ccccc2)n1C | 16 | - | - | - | -
CN(NC(=O)NN(C)C(=O)c1ccccc1)C(=O)c1ccccc1 | . | - | . | - | -
Nc1ccn([C@@H]2O[C@H](C(=O)N3CCCN(Cc4cccs4)CC3)[C@@H](O)[C@H]2O)c(=O)n1 | . | - | . | . | -
N#CC(C#N)=c1ccc2c(c1)NC1(CCCCC1)N=2 | - | - | - | - | -
CCOC(=O)C1=C(c2ccccc2)Nc2ncnn2C1c1ccc(C(=O)O)cc1 (configuration not stated) | - | - | - | - | -
COc1ccc(C(=O)Nn2c(SCc3ccc([N+](=O)[O-])cc3)nc3ccccc3c2=O)cc1 | - | - | - | - | 33.3
COc1ccc2c(c1)c1ccc3c(c1n2C)C(=O)C=CC3=O | . | - | . | 96 | -
CCOC(=O)c1c(-c2ccc(C)o2)csc1NC(=O)CSc1nnnn1-c1ccccc1 | - | 95 | - | - | -
O=c1[nH]c(SCc2nc3c(cnn3-c3ccccc3)c(=O)[nH]2)nc2ccccc12 | . | - | . | - | -
C/C=C1\COC(C(=O)NCCCN2CCCC2=O)(C(F)(F)F)C=C1C=C(C)C (configuration not stated) | - | - | - | - | -
Cc1cc(F)c(F)c(C(=O)N2CCC(C)CC2)c1Cl | - | - | - | - | -
O=C1c2ccccc2C(=O)N1CSc1nnc2c3ccccc3n(CCc3ccccc3)c2n1 | - | - | - | - | -
CC(=O)Nc1ccc(NC(=O)c2ccc(-c3ccc([N+](=O)[O-])cc3)o2)cc1 | 16 | - | - | - | -
CC(NC(=O)C1CCN(S(=O)(=O)c2cc([N+](=O)[O-])ccc2Cl)CC1)c1ccccc1 (configuration not stated) | - | - | - | - | -
Cc1ccc(N2C(=O)c3ccccc3C2=O)cc1 | - | - | - | - | -
Cc1ccc(/C=C2\SC(=S)N(Cc3ccccc3)C2=O)o1 | - | - | - | - | -
SMILES | PP1 counter | Granule exo inh | GRK2 inh | Beta2AR agonist | NadD inh
CCC(/C=C1\Sc2ccc(OC)cc2N1CCO)=C\c1sc2ccc(OC)cc2[n+]1CCO | - | - | 100 | - | -
CCc1sc(C(=O)Nc2ccc3c(c2)OCCO3)cc1Br | - | - | - | - | -
O=C1CN(C(=O)N[C@@H](Cc2ccccc2)C(=O)N[C@@H](C(=O)O)c2ccccc2)c2ccccc2N1 | - | - | - | - | -
Cc1ccc(/C=C/C(=O)NCCCN2CCN(CCCNC(=O)/C=C/c3ccc(C)o3)CC2)o1 | - | - | - | - | -
Oc1c(Cl)cc(Cl)c2cccnc12 | . | - | . | - | -
S=c1ncc2[nH]c(=S)[nH]c2[nH]1 | . | - | . | - | -
O=C1ON=C(c2ccccc2)/C1=C/c1ccc(O)cc1 | - | - | - | 47 | -

Screening results from PubChem.
